Results filed as inconclusive are left out. The source made the active and inactive calls. Calls follow the shape of the dose curve; as a rule, active = well fitted inhibition curve with a large enough effect; inconclusive = small, poorly fitted or top-dose-only effect, or effect the other way; inactive = no such curve, though single readings can be large or run the other way.
test: High Content Imaging Cell-Based qHTS for Inhibitors of the mTORC1 Signaling Pathway in MEF Cells (AID 2667); conditions: series mostly up to 38.3 µM; activity change, negative = inhibition: at the top concentration;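 also: Tsc2-/- p53-/- MEFs stably re-expressing wild-type Tsc2 exposed 24 h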
Text: NIH Molecular Libraries Probe Production Centers Network [MLPCN]
NIH Chemical Genomics Center [NCGC]
Assay Submitter (PI): Blenis, John; Hoffman, Greg; Harvard University
NCGC Assay Overview: The mammalian target of rapamycin (mTOR) is an intracellular serine/threonine kinase Aberrant regulation of mTOR signaling plays a causative role in a number of human diseases, including cancer, benign tumors such as lymphangioleiomyomatosis (LAM) and Tuberous Sclerosis Complex (TSC), and metabolic diseases such as diabetes and obesity. This project aims to identify inhibitors of ribosomal protein S6 (rpS6) phosphorylation. The phosphorylation of rpS6 is a key event downstream of mTOR activation. The assay uses a phospho-specific antibody of phospho-rpS6 to detect inhibitors of mTOR activation. Mutations in the Tsc1 and Tsc2 genes are the underlying genetic lesions responsible for TSC, causing constitutive activation of the mTORC1 pathway and leading to profound effects on cell metabolism. Aberrant metabolism in cancer has recently received significant attention as a target to develop therapeutic agents in the treatment of cancer.1 As Tsc2-/- cells have lost the ability to respond to energy and growth factor deprivation, these cells are unable to properly down regulate cellular biosynthetic processes in response to metabolic stress, and are thus extremely sensitive to glucose deprivation-induced death.2 A central goal of this project is to explore the unique cell survival and metabolic properties of cells with Tsc1 or Tsc2 by screening for compounds that selectively target the Tsc2-/- MEFs by screening both Tsc2-/- and WT MEF cell lines. We hope to better understand these aspects of TSC physiology in order to exploit them for therapeutic benefit.
NCGC IN Cell Assay Protocol:
For quantitative high throughput analysis of mTORC1 signaling, we developed a cell-based assay for immuno-fluorescence based detection of rpS6 phosphorylation on the Acumen Explorer that will be used a platform for the primary small molecule screen. Mouse embryonic fibroblasts (MEFs) are cultured in 1536-well plates using DMEM + 10% FBS. Twenty-four hrs after plating, test compounds (solubilized in DMSO) are delivered and incubated with the cells for 24 hrs at 37 degree Celsius. Following the incubation, media with compound is aspirated and the cells are fixed in 4% paraformaldehyde (PFA) containing PBS + 0.2% TX-100. Next, PFA is aspirated, cells are washed two times with PBS plus 0.2% TX-100 and the cells are blocked for 1 hr at room temperature (blocking buffer: LiCOR Blocking Buffer plus 0.2% TX-100). This is followed by aspiration and staining with Alexa-488 conjugated-phospho-rpS6 Ser235/236 antibody for 2 hours at room temperature (Cell Signaling Technology # 4803, 1:50 dilution in blocking buffer). Cells are washed two times with PBS plus 0.2% TX-100, and stained with 10 uM propidium iodide (PI) for 20-25 minutes for cell number measurement (1:500 dilution of Hoescht staining is also added for IN Cell imaging). Active wells which are selected (based on Acumen results) are imaged on the IN Cell 1000 (GE Healthcare) using the D360/40X and HQ480/40X excitation filters for the Hoechst and Alexa-488 cytoplasmic stains, respectively. The fluorescence emission filters used were HQ460/40M and HQ535/50M for the Hoechst and Alexa-488 cytoplasmic stains, respectively. The normalized phospho-S6 staining is calculated as the ratio of […] for the single concentration rapamycin control ([…] nM) and DMSO columns. […] Inhibition of the pathway is defined based on the normalized phospho-S6 intensity in rapamycin treated cells. Each treatment is reported as the % positive cells in the well, where thresholds are defined by selecting wells with the highest and lowest signal and differentiating between the % non-active and % active populations. […]

| SMILES | activity change, negative = inhibition | outcome |
| --- | --- | --- |
| COc1ccc2c(c1OC)C(=O)O[C@H]2[C@@H]1c2cc3c(cc2CCN1C)OCO3 | -100% (inactive) | – |
| NCCc1ccc(O)cc1 | -100% (inactive) | – |
| O=C(O)CCCc1ccc(N(CCCl)CCCl)cc1 | -100% (inactive) | – |
| CN1C(=O)CCS(=O)(=O)C1c1ccc(Cl)cc1 (stereo not given) | -100% (inactive) | – |
| CCC1(c2ccc(N)cc2)CCC(=O)NC1=O (stereo not given) | -100% (inactive) | – |
| C=C(C)[C@H]1CN[C@H](C(=O)O)[C@H]1CC(=O)O | -100% (inactive) | – |
| CC(NC(C)(C)C)C(=O)c1cccc(Cl)c1 (stereo not given) | -100% (inactive) | – |
| CCCCC/C=C\C/C=C\C/C=C\C/C=C\CCCC(=O)NCC(=O)O | -100% (inactive) | – |
| CC(C)N(CCC(C(N)=O)(c1ccccc1)c1ccccn1)C(C)C (stereo not given) | – | inactive |
| Cc1ncsc1CCCl | -100% (inactive) | – |
| O=c1[nH]oc2c1CCNC2 | -100% (inactive) | – |
| CC(C)(C)NCC(O)c1ccccc1Cl (stereo not given) | -100% (inactive) | – |
| CC(C)c1cccc(C(C)C)c1O | -100% (inactive) | – |
| O=C(CCCN1CCC2(CC1)C(=O)NCN2c1ccccc1)c1ccc(F)cc1 | -100% (inactive) | – |
| O=P1(N(CCCl)CCCl)NCCCO1 (stereo not given) | -100% (inactive) | – |
